Source: ChEMBL document CHEMBL2218924, “A broad activity screen in support of a chemogenomic map for kinase signalling research and drug discovery” (Biochem J, 2013)

How the values were obtained:
[1] = biological target: Serine/threonine-protein kinase WNK2 (Homo sapiens) (UniProt Q9Y3S1); settings: at 10 µM
[2] = biological target: Serine/threonine-protein kinase WNK3 (Homo sapiens) (UniProt Q9BYP7); settings: at 1 µM
[3] = biological target: Serine/threonine-protein kinase WNK3 (Homo sapiens) (UniProt Q9BYP7); settings: at 10 µM
[4] = biological target: Tyrosine-protein kinase Yes (Homo sapiens) (UniProt P07947); settings: at 1 µM
[5] = biological target: Tyrosine-protein kinase Yes (Homo sapiens) (UniProt P07947); settings: at 10 µM
[6] = biological target: T1, Tyrosine-protein kinase ZAP-70 (Homo sapiens) (UniProt P43403); settings: at 1 µM
T1 sequence (whole entry): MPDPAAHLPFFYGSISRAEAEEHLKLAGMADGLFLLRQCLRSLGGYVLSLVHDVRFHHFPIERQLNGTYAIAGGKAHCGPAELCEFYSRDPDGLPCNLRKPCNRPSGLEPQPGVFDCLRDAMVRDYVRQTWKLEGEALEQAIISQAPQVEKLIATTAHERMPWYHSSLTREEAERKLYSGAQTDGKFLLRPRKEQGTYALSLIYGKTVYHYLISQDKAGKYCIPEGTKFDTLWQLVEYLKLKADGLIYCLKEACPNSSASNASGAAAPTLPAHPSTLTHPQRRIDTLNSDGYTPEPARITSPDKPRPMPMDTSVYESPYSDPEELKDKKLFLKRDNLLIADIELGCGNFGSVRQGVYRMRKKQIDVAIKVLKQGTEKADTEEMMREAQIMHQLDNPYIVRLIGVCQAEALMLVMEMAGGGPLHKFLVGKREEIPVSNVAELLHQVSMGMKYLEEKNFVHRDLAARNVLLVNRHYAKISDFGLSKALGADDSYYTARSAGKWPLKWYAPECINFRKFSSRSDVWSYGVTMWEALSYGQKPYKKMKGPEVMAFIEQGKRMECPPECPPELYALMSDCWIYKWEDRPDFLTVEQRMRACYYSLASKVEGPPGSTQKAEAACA

[7] = biological target: Death-associated protein kinase 3 (Homo sapiens) (UniProt O43293); settings: at 1 µM
[8] = biological target: Death-associated protein kinase 3 (Homo sapiens) (UniProt O43293); settings: at 10 µM
[9] = biological target: RAF proto-oncogene serine/threonine-protein kinase (Homo sapiens) (UniProt P04049); settings: at 1 µM
[10] = biological target: RAF proto-oncogene serine/threonine-protein kinase (Homo sapiens) (UniProt P04049); settings: at 10 µM

Chain of Serine/threonine-protein kinase WNK2 (Homo sapiens) (Q9Y3S1 whole entry): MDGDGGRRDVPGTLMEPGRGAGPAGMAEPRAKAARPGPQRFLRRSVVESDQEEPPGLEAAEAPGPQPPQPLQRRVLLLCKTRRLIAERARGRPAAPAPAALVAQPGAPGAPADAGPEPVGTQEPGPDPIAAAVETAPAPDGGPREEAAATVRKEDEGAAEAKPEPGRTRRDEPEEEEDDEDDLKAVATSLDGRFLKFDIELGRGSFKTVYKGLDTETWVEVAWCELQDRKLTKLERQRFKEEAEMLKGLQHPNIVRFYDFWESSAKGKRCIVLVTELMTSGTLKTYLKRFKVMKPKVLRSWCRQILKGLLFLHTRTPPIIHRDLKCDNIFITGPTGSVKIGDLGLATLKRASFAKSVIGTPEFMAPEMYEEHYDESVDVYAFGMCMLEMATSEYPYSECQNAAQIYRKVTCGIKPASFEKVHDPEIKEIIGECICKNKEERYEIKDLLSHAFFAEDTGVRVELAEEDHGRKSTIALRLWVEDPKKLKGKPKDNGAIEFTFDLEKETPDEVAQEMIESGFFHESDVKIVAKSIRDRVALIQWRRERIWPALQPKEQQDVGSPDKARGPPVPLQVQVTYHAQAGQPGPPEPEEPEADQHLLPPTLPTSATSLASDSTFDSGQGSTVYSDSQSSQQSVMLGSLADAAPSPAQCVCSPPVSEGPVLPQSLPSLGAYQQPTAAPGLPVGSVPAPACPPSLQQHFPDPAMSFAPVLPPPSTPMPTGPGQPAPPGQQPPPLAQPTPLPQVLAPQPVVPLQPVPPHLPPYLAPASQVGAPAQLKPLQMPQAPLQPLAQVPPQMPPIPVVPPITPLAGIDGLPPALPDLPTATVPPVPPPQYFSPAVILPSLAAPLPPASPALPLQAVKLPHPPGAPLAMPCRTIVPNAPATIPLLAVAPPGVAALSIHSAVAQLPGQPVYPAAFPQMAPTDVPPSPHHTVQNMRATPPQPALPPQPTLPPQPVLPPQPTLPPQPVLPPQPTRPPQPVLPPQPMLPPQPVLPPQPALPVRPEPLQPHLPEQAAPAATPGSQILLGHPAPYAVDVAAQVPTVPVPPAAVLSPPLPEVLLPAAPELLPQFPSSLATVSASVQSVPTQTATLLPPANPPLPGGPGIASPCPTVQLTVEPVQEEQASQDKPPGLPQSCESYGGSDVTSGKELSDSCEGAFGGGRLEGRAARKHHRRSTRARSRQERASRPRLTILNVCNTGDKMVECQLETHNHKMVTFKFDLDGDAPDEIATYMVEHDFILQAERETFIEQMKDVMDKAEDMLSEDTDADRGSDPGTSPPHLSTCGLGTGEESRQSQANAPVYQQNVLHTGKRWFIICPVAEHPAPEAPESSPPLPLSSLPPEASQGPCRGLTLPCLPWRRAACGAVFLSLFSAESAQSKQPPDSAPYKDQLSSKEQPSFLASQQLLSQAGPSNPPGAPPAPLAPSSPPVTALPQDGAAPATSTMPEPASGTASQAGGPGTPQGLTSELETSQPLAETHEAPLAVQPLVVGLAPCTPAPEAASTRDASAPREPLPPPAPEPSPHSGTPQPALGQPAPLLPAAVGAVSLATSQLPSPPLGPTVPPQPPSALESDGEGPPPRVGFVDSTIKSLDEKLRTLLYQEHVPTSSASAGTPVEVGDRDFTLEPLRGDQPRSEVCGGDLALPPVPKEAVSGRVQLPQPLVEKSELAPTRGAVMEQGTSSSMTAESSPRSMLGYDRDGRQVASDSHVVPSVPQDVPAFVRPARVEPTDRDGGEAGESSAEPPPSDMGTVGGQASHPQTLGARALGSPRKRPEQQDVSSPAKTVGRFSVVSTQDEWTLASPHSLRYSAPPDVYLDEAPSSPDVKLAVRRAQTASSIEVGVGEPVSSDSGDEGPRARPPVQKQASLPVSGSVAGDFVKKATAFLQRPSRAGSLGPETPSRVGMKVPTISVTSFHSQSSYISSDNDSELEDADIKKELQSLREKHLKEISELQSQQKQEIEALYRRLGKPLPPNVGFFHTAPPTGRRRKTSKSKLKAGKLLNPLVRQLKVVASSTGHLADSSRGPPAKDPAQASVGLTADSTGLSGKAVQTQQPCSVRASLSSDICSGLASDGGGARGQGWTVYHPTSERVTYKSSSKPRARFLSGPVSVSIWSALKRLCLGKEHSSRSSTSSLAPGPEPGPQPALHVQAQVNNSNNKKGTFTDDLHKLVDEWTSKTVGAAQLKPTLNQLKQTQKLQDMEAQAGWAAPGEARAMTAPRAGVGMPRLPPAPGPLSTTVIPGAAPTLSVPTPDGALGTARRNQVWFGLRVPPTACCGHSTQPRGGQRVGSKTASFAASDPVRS
Chain of Serine/threonine-protein kinase WNK3 (Homo sapiens) (Q9BYP7 whole entry): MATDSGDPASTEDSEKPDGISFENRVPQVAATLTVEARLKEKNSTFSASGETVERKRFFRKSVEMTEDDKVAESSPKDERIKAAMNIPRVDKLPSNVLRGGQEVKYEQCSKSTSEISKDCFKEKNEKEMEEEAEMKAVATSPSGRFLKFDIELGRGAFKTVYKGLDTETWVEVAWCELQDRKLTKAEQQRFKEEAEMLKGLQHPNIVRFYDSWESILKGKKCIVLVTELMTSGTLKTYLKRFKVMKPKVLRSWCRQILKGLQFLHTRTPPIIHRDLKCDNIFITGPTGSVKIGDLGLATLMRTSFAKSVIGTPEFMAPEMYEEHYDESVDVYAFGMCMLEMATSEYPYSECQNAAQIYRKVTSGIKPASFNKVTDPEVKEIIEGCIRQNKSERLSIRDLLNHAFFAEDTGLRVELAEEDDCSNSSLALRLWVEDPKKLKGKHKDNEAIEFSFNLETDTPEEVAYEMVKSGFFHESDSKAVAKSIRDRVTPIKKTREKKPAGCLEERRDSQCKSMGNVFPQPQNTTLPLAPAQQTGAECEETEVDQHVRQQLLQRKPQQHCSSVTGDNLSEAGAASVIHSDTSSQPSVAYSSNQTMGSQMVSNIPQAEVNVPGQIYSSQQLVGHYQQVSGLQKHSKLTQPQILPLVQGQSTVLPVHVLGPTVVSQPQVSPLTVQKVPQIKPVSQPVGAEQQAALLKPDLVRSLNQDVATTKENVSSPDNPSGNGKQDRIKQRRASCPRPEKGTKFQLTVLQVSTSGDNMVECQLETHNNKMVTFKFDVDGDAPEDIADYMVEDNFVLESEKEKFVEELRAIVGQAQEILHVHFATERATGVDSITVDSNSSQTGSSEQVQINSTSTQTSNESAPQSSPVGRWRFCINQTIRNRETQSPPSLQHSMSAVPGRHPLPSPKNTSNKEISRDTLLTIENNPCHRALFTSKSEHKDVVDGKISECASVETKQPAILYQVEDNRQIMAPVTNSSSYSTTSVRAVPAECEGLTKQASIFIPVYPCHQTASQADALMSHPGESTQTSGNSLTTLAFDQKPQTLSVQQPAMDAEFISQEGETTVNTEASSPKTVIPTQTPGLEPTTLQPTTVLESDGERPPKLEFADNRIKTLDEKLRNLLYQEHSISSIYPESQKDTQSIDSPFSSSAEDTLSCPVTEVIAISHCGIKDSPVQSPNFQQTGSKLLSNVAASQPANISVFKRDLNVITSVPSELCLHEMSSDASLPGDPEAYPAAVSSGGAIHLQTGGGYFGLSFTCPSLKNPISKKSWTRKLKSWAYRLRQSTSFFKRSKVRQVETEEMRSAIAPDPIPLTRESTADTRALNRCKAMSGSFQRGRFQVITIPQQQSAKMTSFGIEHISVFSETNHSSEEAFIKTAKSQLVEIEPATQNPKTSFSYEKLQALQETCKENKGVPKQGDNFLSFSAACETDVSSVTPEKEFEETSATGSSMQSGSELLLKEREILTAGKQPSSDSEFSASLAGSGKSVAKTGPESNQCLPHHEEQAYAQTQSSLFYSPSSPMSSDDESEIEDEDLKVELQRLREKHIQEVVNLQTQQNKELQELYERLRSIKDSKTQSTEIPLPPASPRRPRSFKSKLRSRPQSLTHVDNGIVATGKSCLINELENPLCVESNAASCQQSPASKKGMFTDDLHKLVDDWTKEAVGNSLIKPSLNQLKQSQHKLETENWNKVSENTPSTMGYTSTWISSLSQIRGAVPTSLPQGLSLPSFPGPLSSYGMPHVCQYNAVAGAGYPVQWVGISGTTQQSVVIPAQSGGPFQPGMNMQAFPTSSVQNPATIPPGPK
Chain of Tyrosine-protein kinase Yes (Homo sapiens) (P07947 2-543 limits assumed): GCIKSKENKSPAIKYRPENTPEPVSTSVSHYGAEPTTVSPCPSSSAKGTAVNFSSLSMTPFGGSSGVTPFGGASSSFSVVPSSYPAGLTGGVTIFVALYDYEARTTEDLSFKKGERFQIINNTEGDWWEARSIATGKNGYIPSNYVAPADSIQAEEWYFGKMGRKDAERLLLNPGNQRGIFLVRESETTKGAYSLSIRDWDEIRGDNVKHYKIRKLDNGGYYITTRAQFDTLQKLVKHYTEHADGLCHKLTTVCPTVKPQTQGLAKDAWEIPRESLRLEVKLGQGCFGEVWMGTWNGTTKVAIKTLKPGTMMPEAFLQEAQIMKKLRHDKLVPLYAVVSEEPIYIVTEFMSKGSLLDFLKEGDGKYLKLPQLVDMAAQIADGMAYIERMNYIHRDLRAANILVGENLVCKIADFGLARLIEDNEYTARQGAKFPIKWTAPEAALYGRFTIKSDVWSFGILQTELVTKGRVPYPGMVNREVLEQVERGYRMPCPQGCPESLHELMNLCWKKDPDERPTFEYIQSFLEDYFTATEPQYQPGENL
Chain of Death-associated protein kinase 3 (Homo sapiens) (O43293 whole entry, looked up): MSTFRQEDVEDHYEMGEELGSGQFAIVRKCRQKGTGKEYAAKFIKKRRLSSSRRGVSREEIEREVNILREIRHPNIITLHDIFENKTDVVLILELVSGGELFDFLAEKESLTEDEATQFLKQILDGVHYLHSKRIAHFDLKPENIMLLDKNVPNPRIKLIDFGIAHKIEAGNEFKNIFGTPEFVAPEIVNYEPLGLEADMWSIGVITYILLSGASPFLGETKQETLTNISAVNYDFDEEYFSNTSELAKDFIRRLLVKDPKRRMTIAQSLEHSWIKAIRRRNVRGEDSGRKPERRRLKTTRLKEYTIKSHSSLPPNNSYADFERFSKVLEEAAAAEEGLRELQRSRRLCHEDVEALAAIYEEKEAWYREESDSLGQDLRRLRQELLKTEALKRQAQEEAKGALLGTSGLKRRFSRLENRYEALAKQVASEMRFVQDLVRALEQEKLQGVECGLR

SMILES | residual activity [1] [%] | residual activity [2] | residual activity [3] [%] | residual activity [4] [%] | residual activity [5] [%] | residual activity [6] [%] | residual activity [7] [%] | residual activity [8] [%] | residual activity [9] [%] | residual activity [10] [%]
CNc1cc2c(Nc3cccc(Br)c3)ncnc2cn1 | 89 | 101% (inactive) | 91 | 67 | 45 | 99 | 84 | 88 | 80 | 91
COc1cc2ncnc(Nc3ccc(O)c(Br)c3)c2cc1OC | 70 | 87% (inactive) | 77 | 25 | 2 | 144 | 83 | 58 | 64 | 38
O=C(O)c1ccc2c3c1cccc3c(=O)n1c3ccccc3nc21 | 106 | 111% (inactive) | 97 | 118 | 103 | 113 | 60 | 14 | 83 | 89
Oc1ccc(-c2nc(-c3ccc(F)cc3)c(-c3ccncc3)[nH]2)cc1 | 84 | 109% (inactive) | 75 | 105 | 34 | 117 | 121 | 101 | 14 | –
CCC(=O)Nc1ccc2ncnc(Nc3cccc(Br)c3)c2c1 | 80 | 95% (inactive) | 80 | 85 | 50 | 86 | 75 | 100 | 77 | 90
COc1cccc(-c2cc(=O)c3ccccc3o2)c1N | 102 | 82% (inactive) | 100 | 123 | 106 | 137 | 105 | 101 | 85 | 86
Nc1ccc2ncnc(NCCc3ccc(Oc4ccccc4)cc3)c2c1 | 82 | 102% (inactive) | 87 | 63 | 33 | 109 | 111 | 111 | 82 | 77
O=C1NC(=O)/C(=C\c2ccc3nccnc3c2)S1 | 65 | 83% (inactive) | 79 | 119 | 102 | 109 | 71 | 21 | 73 | 44
COc1cc2ncnc(Nc3ccc(Oc4ccccc4)cc3)c2cc1OC | 41 | 88% (inactive) | 49 | 9 | 4 | 114 | 103 | 117 | – | –
CO[C@H]1[C@@H](OC)C[C@H](C)[C@@H](OC)C2=CC(=O)C=C(NC(=O)/C(C)=C/C=C/[C@H](OC)[C@@H](OC(N)=O)/C(C)=C/[C@@H]1C)C2=O | 90 | 112% (inactive) | 106 | 101 | 90 | 98 | 108 | 96 | 93 | 85
O=C1c2ccccc2-[n+]2ccc3c([nH]c4ccccc43)c21 | 92 | 91% (inactive) | 93 | 113 | 86 | 128 | 73 | 78 | 71 | 73
O=C1NC(=O)/C(=C/c2ccc3c(c2)OC(F)(F)O3)S1 | 85 | 104% (inactive) | 98 | 117 | 116 | 116 | 102 | 98 | 92 | 101
Ic1cccc(CSc2nnc(-c3ccncc3)o2)c1 | 83 | 89% (inactive) | 89 | 96 | 84 | 101 | 107 | 105 | 77 | 64
Oc1c2ccccc2c2c3c(cccc13)N=N2 | 77 | 87% (inactive) | 77 | 98 | 51 | 94 | 87 | 45 | 69 | 61
Cn1cc(/C=C2\C(=O)Nc3ccc(S(N)(=O)=O)cc32)c2ccccc21 | 85 | 97% (inactive) | 75 | 8 | 2 | 107 | 106 | 90 | 91 | 100
Cn1cnc2cc3c(Nc4cccc(Br)c4)ncnc3cc21 | 85 | 93% (inactive) | 90 | 31 | 14 | 87 | 89 | 101 | 85 | 90
O=C1NC(=O)c2cc(Nc3ccc(F)cc3)c(Nc3ccc(F)cc3)cc21 | 34 | 87% (inactive) | 46 | 61 | 10 | 113 | 104 | 99 | – | –

SMILES | residual activity [1] [%] | residual activity [2] | residual activity [3] [%] | residual activity [4] [%] | residual activity [5] [%] | residual activity [6] [%] | residual activity [7] [%] | residual activity [8] [%] | residual activity [9] [%] | residual activity [10] [%]
COc1cc2ncnc(N3CCN(C(=O)Nc4ccc(Oc5ccccc5)cc4)CC3)c2cc1OC | 48 | 80% (inactive) | 58 | 103 | 105 | 102 | 105 | 144 | 78 | 93
CC#CC(=O)Nc1cc2c(Nc3ccc(F)c(Cl)c3)ncnc2cn1 | 84 | 102% (inactive) | 79 | 101 | 90 | 103 | 90 | 100 | 82 | 92
O=c1cc(-c2cccc3c2Sc2ccccc2S3)oc(N2CCOCC2)c1 | 78 | 95% (inactive) | 87 | 109 | 91 | 113 | 104 | 99 | 96 | 55
O=C1Nc2cc(Br)ccc2/C1=C1/Nc2ccccc2/C1=N\O | 91 | 93% (inactive) | 93 | 1 | 4 | 97 | 38 | 18 | 77 | 68
Oc1n[nH]c2nnc(-c3c(-c4ccccc4)nn4ccccc34)cc12 | 86 | 92% (inactive) | 83 | 104 | 91 | 105 | 66 | 48 | 73 | 77
O=C(Nc1cccc(Nc2cc(Nc3cccc(C(F)(F)F)c3)ncn2)c1)C1CC1 | 81 | 95% (inactive) | 85 | 76 | 60 | 97 | 89 | 112 | 91 | 87
Cc1ccc(NC2=CC(=O)c3sc(C)nc3C2=O)cc1 | 90 | 80% (inactive) | 95 | 118 | 105 | 113 | 95 | 82 | 84 | 87
CC[n+]1c(/C=C/N(C)c2ccccc2)n(-c2ccccc2)c2ccc(-c3nc4ccccc4s3)cc21 | 35 | 100% (inactive) | 44 | 105 | 100 | 117 | 100 | 73 | 105 | 98
Oc1ccc(Nc2nc(-c3ccc(Cl)cc3)cs2)cc1 | 99 | 109% (inactive) | 91 | 123 | 92 | 115 | 110 | 133 | 84 | 84
N#C/C(=C(\N)Sc1ccc(N)cc1)c1ccccc1C(F)(F)F | 89 | 93% (inactive) | 89 | 107 | 101 | 100 | 89 | 100 | 76 | 66
CC(=O)O/N=C1\C(=C2\C(=O)Nc3cc(Br)ccc32)Nc2ccccc21 | 92 | 101% (inactive) | 94 | 42 | 4 | 106 | 99 | 71 | 80 | 75
O=Nc1c(-c2c(O)[nH]c3ccccc23)[nH]c2ccccc12 | 55 | 89% (inactive) | 60 | 17 | 0 | 79 | 81 | 37 | 89 | 66
O=C1NC(=O)c2c1c1c3ccccc3[nH]c1c1[nH]c3cc(Br)ccc3c21 | 85 | 85% (inactive) | 82 | 95 | 88 | 95 | 102 | 91 | 82 | 82
CO[C@@H]1[C@H](N(C)C(=O)c2ccccc2)C[C@H]2O[C@]1(C)n1c3ccccc3c3c4c(c5c6ccccc6n2c5c31)C(=O)NC4 | 60 | 91% (inactive) | 76 | 5 | 4 | 70 | 56 | 59 | 80 | 90
Cc1nc(-c2ccccc2)c(-c2ccncc2)o1 | 101 | 104% (inactive) | 100 | 121 | 99 | 127 | 106 | 94 | 60 | 40
O=[N+]([O-])c1ccc(-c2nc(-c3ccc(F)cc3)c(-c3ccncc3)[nH]2)cc1 | 95 | 92% (inactive) | 98 | 103 | 102 | 122 | 92 | 102 | 20 | 13
